This is an account of results in PubChem BioAssay (NCI).

SMILES strings stand for the structures. Compounds without any hit were thinned out: in the full panel of roughly 83,000, 20% have a hit.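 Note: values are percent growth. 100 is the growth of untreated cells, values between 100 and 0 indicate rising inhibition; between -100 and 0 indicates cell death.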 Values without a mark were called inactive. Activity calls are given as the source filed them. How the source made its calls: active means growth percent below 10; inactive means the rest.

Among the test systems are NCI-H23 lung; NCI-H226 lung; NCI-H322M lung; HOP-62 NSCLC; NCI-H460 lung; HOP-92 NSCLC; NCI-H522 lung; A549/ATCC NSCLC; 786-0 renal; COLO 205 colon; DU-145 prostate; K-562 leukemia; MALME-3M melanoma; MDA-MB-231 breast; RXF 393 renal; SF-268 CNS; SF-295 CNS; SF-539 CNS; UACC-257 melanoma; M14 melanoma.
What all share (test): NCI-60 one-dose screen, 48 h (100 = growth as untreated, 0 = no growth, -100 = all killed)
What all share (conditions): 10 µM unless noted

For `COC(=O)CCc1c[nH]c2ccc(N(CCCl)CCCl)cc12`, the growth in the assay with NCI-H23 lung is 31.1%; in the assay on NCI-H226 lung, 79%; with NCI-H322M lung, 95.1%; in the assay on HOP-62 NSCLC it was 47.5%; in the assay with NCI-H460 lung, 17.4%; with HOP-92 NSCLC it was 84.4%. Moreover, the growth in the assay with NCI-H522 lung is 42.3%; with A549/ATCC NSCLC, 44%; in the assay on 786-0 renal, 24.8%; in the assay on COLO 205 colon, 68.8%; with DU-145 prostate, 33.3%; in the assay with K-562 leukemia it was 70.7%. The growth in the assay with MALME-3M melanoma was 71%; in the assay with MDA-MB-231 breast, 121%; in the assay on RXF 393 renal it was 46.8%; in the assay with SF-268 CNS it was 40.6%; with SF-295 CNS, 32.9%; in the assay with SF-539 CNS, 23.2%. Besides, the values for the growth with UACC-257 melanoma and in the assay with M14 melanoma were 85.9% and 45.4%, respectively.

For `CC12CC=CCC1CCC1C2CCC2(C)C(c3ccc(=O)oc3)CCC12O` (stereo not given), the growth in the assay on NCI-H23 lung is -44.2% (active); in the assay on NCI-H226 lung it was -90.6% (active); in the assay with NCI-H322M lung, -19.9% (active); in the assay with HOP-62 NSCLC, -65.2% (active); in the assay on NCI-H460 lung it was -70.4% (active); in the assay on HOP-92 NSCLC, 1.77% (active). The growth with NCI-H522 lung is -19.9% (active); in the assay with A549/ATCC NSCLC, -37.7% (active); with 786-0 renal, -42.4% (active); in the assay with COLO 205 colon it was -43.6% (active); with DU-145 prostate it was -98% (active); in the assay on K-562 leukemia, 3.02% (active). The growth with MALME-3M melanoma was -51.8% (active); in the assay on MDA-MB-231 breast, -4.41% (active); in the assay with RXF 393 renal, -46.5% (active); in the assay on SF-268 CNS it was -62.2% (active); in the assay with SF-295 CNS it was -36.7% (active); in the assay on SF-539 CNS, -93.7% (active). For the same compound, the growth with UACC-257 melanoma is -52.8% (active); in the assay with M14 melanoma, -28% (active).

For `CCCCCSC1C2C(=O)C(Br)=CC13CCNc1c(O)c4c5c(c13)=[N+]2CCC=5C=N4` (stereo not given), the growth was -17.1% (active) with NCI-H23 lung; -5.15% (active) in the assay with NCI-H226 lung; 2.94% (active) in the assay with NCI-H322M lung; -73.2% (active) with HOP-62 NSCLC; -33.7% (active) in the assay on NCI-H460 lung; -56.1% (active) with HOP-92 NSCLC. Further, the growth in the assay with NCI-H522 lung is -64.4% (active); in the assay with A549/ATCC NSCLC it was -52.1% (active); in the assay with 786-0 renal it was -50.3% (active); with COLO 205 colon, -76.5% (active); with DU-145 prostate, -100% (active); in the assay on K-562 leukemia, -32% (active). The growth in the assay on MALME-3M melanoma was -99.5% (active); with MDA-MB-231 breast, -7.12% (active); in the assay with RXF 393 renal, -28.5% (active); with SF-268 CNS, -51.7% (active); with SF-295 CNS, 20.9%; in the assay with SF-539 CNS it was -79.6% (active). Besides, the growth in the assay on UACC-257 melanoma was -79.6% (active); with M14 melanoma, -92.6% (active).

With `Oc1ccc2c3c1OC1[C@@H](O)CC[C@@]4(O)[C@@H](C2)N(CC2CCC2)CC[C@]314` (stereo not given in full), the growth in the assay on NCI-H23 lung is 104%; in the assay with NCI-H226 lung, 99.1%; in the assay with NCI-H322M lung, 97.7%; with HOP-62 NSCLC, 107%; in the assay on NCI-H460 lung, 115%; in the assay on HOP-92 NSCLC, 86.8%. For the same compound, the growth in the assay on NCI-H522 lung is 86.3%; in the assay with A549/ATCC NSCLC, 98.9%; in the assay on 786-0 renal, 96.6%; in the assay with COLO 205 colon, 113%; in the assay with DU-145 prostate it was 113%; in the assay on K-562 leukemia, 94.7%. Besides, the growth with MALME-3M melanoma is 92.5%; in the assay on MDA-MB-231 breast it was 114%; with RXF 393 renal, 97.7%; with SF-268 CNS it was 105%; in the assay on SF-295 CNS, 102%; in the assay with SF-539 CNS, 103%. Also, the growth was 97.6% with UACC-257 melanoma and 103% in the assay with M14 melanoma.

Consider `CC1(C)N=C(N)N=C(N)N1c1ccc(OCCCNC(=O)Nc2ccc(S(=O)(=O)F)cc2)c(Cl)c1`, for which the growth with NCI-H23 lung was 27.3%; in the assay with NCI-H226 lung, 40.1%; in the assay with NCI-H322M lung, 52.5%; with HOP-62 NSCLC it was 49%; in the assay with NCI-H460 lung it was 14.4%; in the assay with HOP-92 NSCLC, 78.6%. For the same compound, the growth in the assay on NCI-H522 lung was 21.5%; in the assay with A549/ATCC NSCLC it was 18%; in the assay on 786-0 renal, 27.5%; in the assay with COLO 205 colon, 31.5%; with DU-145 prostate it was 32.4%; with K-562 leukemia, 25.2%. Further, the growth in the assay with MALME-3M melanoma is 55.2%; in the assay with MDA-MB-231 breast, 65.1%; in the assay on RXF 393 renal, 49.4%; in the assay with SF-268 CNS, 32.3%; with SF-295 CNS, 21.7%; with SF-539 CNS it was 16.5%. Also, the growth in the assay with UACC-257 melanoma is 26.4%; in the assay on M14 melanoma, 35.3%.

`C[C@]12CC[C@H]3[C@@H](C[C@@H]4SC(Nc5ccccc5)=N[C@@]45CC(O)CC[C@]35C)[C@@H]1CCC2O` (stereo not given in full): the growth is 67.3% in the assay with NCI-H23 lung; 63.9% with NCI-H226 lung; 78.4% in the assay on NCI-H322M lung; 34.2% in the assay on HOP-62 NSCLC; 6.06% (active) in the assay with NCI-H460 lung; 104% in the assay on HOP-92 NSCLC. In addition, the growth was 25.8% in the assay on NCI-H522 lung; 57.1% in the assay with A549/ATCC NSCLC; -49.7% (active) with 786-0 renal; 57.1% in the assay with COLO 205 colon; 14.2% with DU-145 prostate; 4.96% (active) in the assay with K-562 leukemia. Also, the growth with MALME-3M melanoma was 71.2%; in the assay on MDA-MB-231 breast, 35.8%; with RXF 393 renal, -32.3% (active); with SF-268 CNS, 9.68% (active); in the assay with SF-295 CNS it was 7.36% (active); in the assay on SF-539 CNS, -34.3% (active). Besides, the values for the growth in the assay on UACC-257 melanoma and in the assay on M14 melanoma were 69.3% and 53.4%, respectively.

Turning to `CCOC(=O)[C@@H](C)C[C@H](Cc1ccccc1)NC(=O)c1csc([C@@H](C[C@H](C(C)C)N(C)C(=O)[C@H](CCC(C)C)NC(=O)[C@H]2CCCCN2C)OC(C)=O)n1`, the growth with NCI-H23 lung is 25.3%; in the assay with NCI-H226 lung, 27.7%; in the assay on NCI-H322M lung it was 28.2%; in the assay with HOP-62 NSCLC, 13.8%; in the assay on NCI-H460 lung, 5.8% (active); in the assay on HOP-92 NSCLC it was -1.79% (active). The growth in the assay on NCI-H522 lung was -27% (active); in the assay on A549/ATCC NSCLC, 8.64% (active); in the assay with 786-0 renal it was 3.93% (active); in the assay on COLO 205 colon it was -75.2% (active); in the assay on DU-145 prostate, 15.7%; with K-562 leukemia, 7.91% (active). Moreover, the growth in the assay on MALME-3M melanoma is 33.1%; in the assay on MDA-MB-231 breast it was 1.66% (active); in the assay on RXF 393 renal, 12.6%; in the assay with SF-268 CNS, 22.1%; in the assay with SF-295 CNS it was 12.2%; in the assay with SF-539 CNS, -10.2% (active). In addition, the figures for the growth in the assay on UACC-257 melanoma and in the assay on M14 melanoma were 46.9% and -7.2% (active), respectively.

Take `O=C(c1ccccc1O)c1[nH]c(Cl)c(Cl)c1-n1c(C(=O)c2ccccc2O)cc(Cl)c1Cl`: the growth is -10.6% (active) in the assay on NCI-H23 lung; -1.5% (active) in the assay on NCI-H226 lung; -0.432% (active) in the assay on NCI-H322M lung; -9.18% (active) in the assay with HOP-62 NSCLC; 0.792% (active) with NCI-H460 lung; -37.6% (active) in the assay with HOP-92 NSCLC. For the same compound, the growth with NCI-H522 lung was -17.9% (active); with A549/ATCC NSCLC, 3.18% (active); with 786-0 renal, -9.15% (active); in the assay on COLO 205 colon, -95.7% (active); in the assay on DU-145 prostate, 19.2%; with K-562 leukemia, 6.74% (active). In addition, the growth was -25.5% (active) in the assay with MALME-3M melanoma; -31.7% (active) in the assay on MDA-MB-231 breast; -19.4% (active) in the assay on RXF 393 renal; 4.86% (active) in the assay with SF-268 CNS; -25.5% (active) in the assay with SF-295 CNS; 7.94% (active) in the assay with SF-539 CNS. Further, the results for the growth with UACC-257 melanoma and in the assay with M14 melanoma were -24.9% (active) and -0.41% (active), respectively.
